Laboratory results from PubChem BioAssay AID2380 (Sanford-Burnham Center for Chemical Genomics, 2010).
Screen size: about 330,000 compounds; about 960 (0.29%) were called active. Many of the other results were omitted from the sample, so actives are more common in it than they were. Unmarked numbers belong to inactive results.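 Rule for the calls: active = compounds whose signal lies at least 3.5 SD above the mean of all wells on their plate; inactive = the rest.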

Assay: inducers of MIN6 beta-cell proliferation, primary screen, ATP luminescence, uHTS (AID 2380);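 note: 0% = DMSO-treated cells in low-serum medium and 100% = 10% serum control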
Conditions: MIN6 cells proliferation, ATPlite luminescence, 48 h; at 10 µM; active compounds read high; 100% = growth in 10% serum; cells starved in 0.2% serum

SMILES	proliferation
Cc1noc(COc2ccccc2OCc2onc(C)c2Cl)c1Cl	-3.09%
FC(F)(F)c1cccc(NC(=S)Nc2cccc(Cl)c2)c1	-6.83%
O=C(Cc1c(F)cccc1Cl)N1CCN(C(=O)c2ccco2)CC1	-0.41%
Cc1ccc(S(=O)(=O)NCCC(=O)OCC(=O)N(C)c2ccccc2)cc1	1.89%
O=C(NN=Cc1ccc(N2CCOCC2)cc1)c1cc2ccccc2cc1O	-1.83%
COC(=O)c1ccc(CN2CCN(CCCc3ccccc3)C(CCO)C2)cc1 (stereo unspecified)	-3.99%
Cc1ccc(C(=O)Nc2ccc(NC(=O)c3cccs3)cc2)c(C)c1	0% (active)
C/C(=N\NC(=O)c1ccccc1C)c1ccc(N2CCOCC2)cc1	5.16% (active)
CC1CCN(C(=O)CCc2nnc3ccc(NCc4ccco4)nn23)CC1	-1.78%
O=S(=O)(Cc1nnnn1-c1ccccc1)c1ccccc1	-0.06%
COc1ccc(CCn2c(=N)c(C(=O)NCC3CCCO3)cc3c(=O)n4cccc(C)c4nc32)cc1OC (stereo unspecified)	-3.69%
CC(=O)OC(C(=O)NC1CCCCC1)c1ccccc1 (stereo unspecified)	5.32% (active)
Cc1cccn2c(=O)c3cc(C(=O)NCCN4CCOCC4)c(=N)n(Cc4cccnc4)c3nc12	-6.51%
O=C(COC(=O)c1ccccc1)Nc1cccc(S(=O)(=O)N2CCOCC2)c1	1.39%
Cc1scc(C(=O)NNC(=S)NCc2ccccc2)c1C	0%
O=C(c1ccc2c(c1)C(=O)N(c1ccc(Cl)cc1)C2=O)N1CCN(c2ccccn2)CC1	2.75%
COc1cccc(CNC(=O)CCC2CCCN(C(=O)c3ccc(F)c(Cl)c3)C2)c1 (stereo unspecified)	-1.84%
CC1(C)C2CC=C(/C=N/NC(=O)C3CC3)C1C2 (stereo unspecified)	7.56% (active)
CC(NC(=O)C1CCCN(S(=O)(=O)c2ccc(-n3cnnn3)cc2)C1)c1ccc(F)cc1 (stereo unspecified)	-0.52%
S=C(Nc1cccc(Cl)c1)Nc1ccc2cn[nH]c2c1	0% (active)
CCOC(=O)c1csc(CCNC(=O)c2oc3c(Cl)cc(C)cc3c2C)n1	-3.1%
CN1CCN(C2Cc3ccc(Cl)cc3Sc3ccc(F)cc32)CC1 (stereo unspecified)	-4.32%
O=C1CCN(Cc2ccccc2)CCN1[C@H](CSc1ccccc1)c1ccccc1	2.8%
CCCCn1c(N)c(N(CCOC)C(=O)c2cccc(S(=O)(=O)N3CCCCC3)c2)c(=O)[nH]c1=O	1.76%

SMILES	proliferation
CO/N=C/CC(=O)c1ccc(OC)cc1	-1.22%
N#CCc1ccc(NC(=O)c2ccccc2C(=O)Nc2ccc(CC#N)cc2)cc1	-4.24%
COc1ccccc1N=Cc1c(O)c2ccccc2oc1=O	6.71% (active)
Cc1cc(C)c2c(-n3cccc3)c(NC(=O)OCc3ccccc3)sc2n1	-5.05%
CN(C)c1nc(N)nc(Cn2nnc(-c3ccc(C(F)(F)F)cc3)n2)n1	1.04%
Cn1nc(-c2ccccc2)c2cc([N+](=O)[O-])ccc21	8.71% (active)
O=C(c1ccco1)N1CCN(C(=O)c2ccc(COc3ccc(F)cc3)o2)CC1	6.29%
O=C1c2ccccc2S(=O)(=O)c2cc(N3CCN(c4ccccn4)CC3)ccc21	12.1% (active)
Cn1cc(-c2ccccc2)cc(C#N)c1=O	-2.8%
CCCCn1c(N)c(N(CC)C(=O)c2ccc(N(C)S(=O)(=O)c3ccc(C)cc3)cc2)c(=O)[nH]c1=O	-0.39%
COc1ccc(N(CC(=O)Nc2cc(OC)ccc2OC)S(=O)(=O)c2c(C)noc2C)cc1	-0.48%
O=C(NCc1ccc2c(c1)OCO2)c1cc2c(s1)CS(=O)(=O)C2	-0.86%
CC(C)(C)C(=O)c1cnc(Nc2ccccc2)s1	-3.47%
CCCCn1c(N)c(N(CC)C(=O)/C=C/c2ccco2)c(=O)[nH]c1=O	-1.59%
CN(Cc1ccc(F)cc1Cl)S(=O)(=O)c1cccs1	5.5% (active)
CN(CC(=O)Nc1c(Cl)cccc1Cl)C(=O)c1ccncc1	-1.79%
O=c1c2ccccc2c(-c2ccc(Br)cc2)nn1Cc1ccccc1	-5.75%
OCc1ccc(-c2ccccc2)c(-c2ccccc2)c1	-3.43%
CC(=O)Nc1ccc(NC(=O)C(C)OC(=O)c2ccccc2C(=O)c2ccc(Cl)c([N+](=O)[O-])c2)cc1 (stereo unspecified)	-5.3%
COc1ccc(Cl)cc1S(=O)(=O)Nc1cccc(C(=O)O)c1	-0.59%
O=S(=O)(NCc1ccccn1)c1ccc(F)cc1	0.39%
CCOC(=O)c1sc(NC(=O)CCN2CCOCC2)c(C(=O)OCC)c1C	-6.14%
CCC(C)NC(=O)/C=C/c1ccc(S(=O)(=O)NCc2ccco2)cc1 (stereo unspecified)	-2.61%
Cn1c(=O)c2c(ncn2CC(COCc2ccccc2Cl)OCc2ccccc2Cl)n(C)c1=O (stereo unspecified)	-1.81%

SMILES	proliferation
CCCN1C(=O)C(Cc2nc3ccccc3c(=O)n2-c2ccccc2)c2cc(C)ccc21 (stereo unspecified)	-2.19%
COc1ccc(CN2CCNC(=O)C2CC(=O)NCc2cn[nH]c2-c2ccccc2)c(F)c1 (stereo unspecified)	0.21%
COc1ccc(/C=N/NC(=O)C2CC2)c(OC)c1OC	0.51%
N#Cc1cccc(CN2CCC(=O)N(CCO)CC2)c1	-4.43%
CCn1c(=O)cc(SCC(=O)NCc2ccc3c(c2)OCO3)c2ccccc21	0.19%
Cc1ccccc1CNC(=O)CCC(=O)N1Cc2ccccc2Oc2ncccc21	12.5% (active)
COc1ccc2cc(-c3[nH]ncc3CNCCn3nc(C)cc3C)ccc2c1	-1.3%
O=C(NNC(=S)NCc1ccccc1)c1ccc(OC(F)F)cc1	0% (active)
Cc1ccc(NC(=O)c2ccc(S(=O)(=O)NCC3CCCO3)cc2)cc1C (stereo unspecified)	-3.24%
O=[N+]([O-])c1ccc2c(c1)C(N1CCOCC1)/C(=C/C1(O)CCCCC1)O2 (stereo unspecified)	-1.4%
NS(=O)(=O)c1ccc(-c2ccc(/C=C3\SC(=O)NC3=O)o2)cc1	2.43%
CC(C)c1nnc(NC(=O)COC(=O)/C=C/c2ccc([N+](=O)[O-])cc2)s1	0.53%
COc1ccccc1OCc1ccc(C(=O)N2CCN(C)CC2)o1	7.74% (active)
COc1cc2cc(CN(CCN3CCCC3)C(=O)Nc3ccccc3Cl)c(=O)[nH]c2cc1OC	-1.42%
COc1ccc(OC)c(NC(=O)CC(Cc2ccccc2OC)C(=O)O)c1 (stereo unspecified)	-2.33%
COc1ccc(N(CC(=O)N2CCOCC2)S(=O)(=O)c2ccccc2)cc1Cl	-0.37%
Cc1c(C(=O)NCCN(C)C)oc2ccc(S(=O)(=O)N3CCCC3)cc12	0%
CCc1ccc(S(=O)(=O)NCC(O)COc2ccc(OC)cc2)cc1 (stereo unspecified)	1.69%
CCOC(=O)C1=C(CC)OC(N)=C(C#N)C1c1ccc(F)cc1F (stereo unspecified)	9.9% (active)
CCOC(=O)C1=C(C)OC(N)=C(C#N)C1c1cncc(-c2ccc(F)cc2)c1 (stereo unspecified)	-3.32%
Cc1cc(=O)oc2cc(OCC3CC(c4ccccc4Cl)=NO3)ccc12 (stereo unspecified)	-5.28%
Cc1cc(NC(=O)COn2nnc3ccccc32)no1	-1.01%
O=C(O)c1cc(S(=O)(=O)N(Cc2ccccc2)c2cccc(C(F)(F)F)c2)ccc1Cl	-1%
C=CCOC(=O)C1=C(C)OC(N)=C(C#N)C1c1ccc(F)cc1 (stereo unspecified)	-0.46%

SMILES	proliferation
Cc1nn(C(C)C(=O)NCCC2=CCCCC2)c(=O)c2nn(-c3ccccc3)c(C)c12 (stereo unspecified)	11.7% (active)
COc1ccc(/C=C2\CCCC3C2=NN(C(=O)c2scnc2C)C3c2ccc(OC)cc2)cc1 (stereo unspecified)	-5.85%
COc1cc(N=Cc2c(O)c3ccccc3oc2=O)c(OC)cc1Cl	0.34%
C=CCn1nc(-c2ccccc2)c2c(C)onc2c1=O	2.27%
Cc1cc(NC(=O)c2ccco2)c(=O)n(Cc2c(F)cccc2Cl)c1	6.29% (active)
CCN1C(=O)[C@@H]2[C@@H](c3ccc(-c4ccccc4)cc3)N3CCCC[C@@]3(C(=O)OC)[C@@H]2C1=O	-7.4%
COc1cc2c(cc1OC)C(C(=O)NCc1ccco1)C1c3ccccc3CCN1C2=O (stereo unspecified)	9.44% (active)
C/C(Cl)=C\Cn1c(Nc2cccc(C)c2)nc2c1c(=O)n(C)c(=O)n2C	-1.44%
CC(C)Cc1nc(Nc2ccc(S(=O)(=O)N3CCCC3)cc2)c2nnn(Cc3ccccc3)c2n1	-0.74%
Cc1ccc2c(c1)N(C(=O)CCC(=O)NCc1cccnc1)CCO2	1.08%
Cc1ccccc1NC(=S)NNC(=O)c1cccc(Br)c1	13.8% (active)
CN(Cc1c(F)cccc1Cl)S(=O)(=O)c1cccs1	0%
COc1cccc(CNC(=O)C2CCCN(c3ncnc4c3nc3n4CCCCC3)C2)c1 (stereo unspecified)	7.08% (active)
CCCOc1ccc(NC(=O)CC2C(=O)N(C)C(=S)N2Cc2ccc3c(c2)OCO3)cc1 (stereo unspecified)	0%
Cc1ccc(NC(=O)c2cccs2)cc1S(=O)(=O)N(C)C	0.43%
CC(C)(C)C1CCC(OC(=O)CCC(=O)Nc2ccccc2)CC1 (stereo unspecified)	0%
COc1cccc(N=c2oc3c(C)ncc(CO)c3cc2C(N)=O)c1	-0.09%
Nc1[nH]c(=S)nc2nc(-c3ccccc3)c(-c3ccccc3)nc12	-5.91%
CC(C)CNC(=O)C1CCCN(S(=O)(=O)c2ccc(-n3cnnn3)cc2)C1 (stereo unspecified)	1.81%
COC(=O)Nc1sc2nc(C)cc(C)c2c1-n1cccc1	8.22% (active)
CNc1[nH]ncc1[N+](=O)[O-]	3.19%
Cc1csc(NC(=S)Nc2cccc(Cl)c2)n1	-2.77%
CCCOC1CCCN(Cc2cn(C)nc2-c2ccccc2F)C1 (stereo unspecified)	1.33%
CSc1cccc(NC(=O)CN2C(=O)COc3ccc(S(=O)(=O)N4CCOCC4)cc32)c1	-3.64%
